This passage reports inhibition results from ChEMBL document CHEMBL1961873, “Compounds: GSK PKIS; Assays: Nanosyn kinase panel” (2012).

SMILES strings stand for the structures.

For assay [1], the system named is Proto-oncogene tyrosine-protein kinase receptor Ret (Homo sapiens), P07949 [Y791F]. Particulars: at 1 µM.
The target in assay [2] is Macrophage-stimulating protein receptor (Homo sapiens) (UniProt Q04912). Particulars: at 0.1 µM.
For assay [3] the target is unchanged. Particulars: at 1 µM.
The target of assay [4] is Proto-oncogene tyrosine-protein kinase ROS (Homo sapiens) (UniProt P08922). Particulars: at 0.1 µM.
Assay [5] has the same target. Particulars: at 1 µM.
Assay [6] addresses Proto-oncogene tyrosine-protein kinase Src (Homo sapiens) (UniProt P12931). Particulars: at 0.1 µM.
Assay [7] shares this target. Particulars: at 1 µM.
Assay [8] deals with Tyrosine-protein kinase Srms (Homo sapiens) (UniProt Q9H3Y6). Particulars: at 0.1 µM.
Chain of Tyrosine-protein kinase Srms (Homo sapiens) (Q9H3Y6 whole entry): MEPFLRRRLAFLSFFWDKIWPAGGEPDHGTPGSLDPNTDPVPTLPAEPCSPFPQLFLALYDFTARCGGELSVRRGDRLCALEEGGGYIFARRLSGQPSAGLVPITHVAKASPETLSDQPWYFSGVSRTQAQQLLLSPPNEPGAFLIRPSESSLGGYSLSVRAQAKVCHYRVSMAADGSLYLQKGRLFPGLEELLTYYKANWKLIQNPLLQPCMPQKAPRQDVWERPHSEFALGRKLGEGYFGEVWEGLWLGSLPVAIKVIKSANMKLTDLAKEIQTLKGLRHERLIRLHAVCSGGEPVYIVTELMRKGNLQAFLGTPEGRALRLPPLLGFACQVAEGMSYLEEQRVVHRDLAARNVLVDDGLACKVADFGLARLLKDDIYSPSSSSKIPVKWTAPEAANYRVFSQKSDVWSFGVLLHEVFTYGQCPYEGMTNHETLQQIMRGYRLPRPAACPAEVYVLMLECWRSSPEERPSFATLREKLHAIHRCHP
The target is the same in assay [9]. Particulars: at 1 µM.
The target of assay [10] is Tyrosine-protein kinase SYK (Homo sapiens) (UniProt P43405). Particulars: at 0.1 µM.
The target is the same in assay [11]. Particulars: at 1 µM.
Assay [12] addresses T1, Tyrosine-protein kinase Tec (Homo sapiens) (UniProt P42680).
T1 sequence (whole entry): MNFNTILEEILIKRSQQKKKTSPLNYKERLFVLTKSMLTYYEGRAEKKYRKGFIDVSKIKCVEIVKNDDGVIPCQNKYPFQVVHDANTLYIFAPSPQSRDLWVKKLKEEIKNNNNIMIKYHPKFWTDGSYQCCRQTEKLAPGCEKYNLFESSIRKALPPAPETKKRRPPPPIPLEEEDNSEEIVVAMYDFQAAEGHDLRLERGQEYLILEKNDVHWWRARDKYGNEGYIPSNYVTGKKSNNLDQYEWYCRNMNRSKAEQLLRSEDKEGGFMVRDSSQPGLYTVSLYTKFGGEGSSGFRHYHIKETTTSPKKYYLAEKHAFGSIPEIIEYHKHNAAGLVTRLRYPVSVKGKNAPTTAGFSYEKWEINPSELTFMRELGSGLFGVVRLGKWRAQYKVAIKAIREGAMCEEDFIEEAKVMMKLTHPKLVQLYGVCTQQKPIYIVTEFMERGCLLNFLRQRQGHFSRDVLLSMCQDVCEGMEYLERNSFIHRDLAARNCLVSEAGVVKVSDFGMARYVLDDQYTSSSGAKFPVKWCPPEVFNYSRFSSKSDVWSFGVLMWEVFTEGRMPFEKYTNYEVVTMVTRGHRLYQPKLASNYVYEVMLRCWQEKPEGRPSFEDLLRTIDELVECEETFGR
Particulars: at 0.1 µM.

Assay [13] deals with T1, Tyrosine-protein kinase Tec (Homo sapiens). Particulars: at 1 µM.
In assay [14] the target is Angiopoietin-1 receptor (Homo sapiens) (UniProt Q02763). Particulars: at 0.1 µM.
The target is the same in assay [15]. Particulars: at 1 µM.
Assay [16] has as its target T2, Non-receptor tyrosine-protein kinase TNK1 (Homo sapiens) (UniProt Q13470).
T2 sequence (whole entry): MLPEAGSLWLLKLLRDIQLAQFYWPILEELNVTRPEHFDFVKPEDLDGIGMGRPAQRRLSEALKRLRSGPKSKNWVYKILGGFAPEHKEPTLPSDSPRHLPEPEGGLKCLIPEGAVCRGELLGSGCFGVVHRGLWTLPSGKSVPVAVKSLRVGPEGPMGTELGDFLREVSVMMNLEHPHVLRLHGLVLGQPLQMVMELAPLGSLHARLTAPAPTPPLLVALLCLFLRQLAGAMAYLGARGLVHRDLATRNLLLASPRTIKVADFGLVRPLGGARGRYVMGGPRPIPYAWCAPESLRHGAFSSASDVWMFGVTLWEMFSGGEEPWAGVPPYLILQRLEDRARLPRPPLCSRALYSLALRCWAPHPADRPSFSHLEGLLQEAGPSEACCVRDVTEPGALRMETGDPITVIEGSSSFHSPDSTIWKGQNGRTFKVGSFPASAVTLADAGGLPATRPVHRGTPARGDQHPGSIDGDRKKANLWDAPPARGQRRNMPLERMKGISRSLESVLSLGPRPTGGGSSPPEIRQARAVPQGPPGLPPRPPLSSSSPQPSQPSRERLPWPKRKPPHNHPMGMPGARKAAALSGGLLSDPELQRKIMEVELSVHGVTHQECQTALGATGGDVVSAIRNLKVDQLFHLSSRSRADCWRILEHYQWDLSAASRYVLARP
Particulars: at 0.1 µM.

Assay [17] addresses T2, Non-receptor tyrosine-protein kinase TNK1 (Homo sapiens). Particulars: at 1 µM.
Assay [18] addresses Activated CDC42 kinase 1 (Homo sapiens) (UniProt Q07912). Particulars: at 0.1 µM.
The target is the same in assay [19]. Particulars: at 1 µM.
The target in assay [20] is High affinity nerve growth factor receptor (Homo sapiens) (UniProt P04629). Particulars: at 0.1 µM.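 Further: each value is a mean of replicate percent inhibition readings against TRKA kinase.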
Chain of High affinity nerve growth factor receptor (Homo sapiens) (P04629 33-796 limits assumed): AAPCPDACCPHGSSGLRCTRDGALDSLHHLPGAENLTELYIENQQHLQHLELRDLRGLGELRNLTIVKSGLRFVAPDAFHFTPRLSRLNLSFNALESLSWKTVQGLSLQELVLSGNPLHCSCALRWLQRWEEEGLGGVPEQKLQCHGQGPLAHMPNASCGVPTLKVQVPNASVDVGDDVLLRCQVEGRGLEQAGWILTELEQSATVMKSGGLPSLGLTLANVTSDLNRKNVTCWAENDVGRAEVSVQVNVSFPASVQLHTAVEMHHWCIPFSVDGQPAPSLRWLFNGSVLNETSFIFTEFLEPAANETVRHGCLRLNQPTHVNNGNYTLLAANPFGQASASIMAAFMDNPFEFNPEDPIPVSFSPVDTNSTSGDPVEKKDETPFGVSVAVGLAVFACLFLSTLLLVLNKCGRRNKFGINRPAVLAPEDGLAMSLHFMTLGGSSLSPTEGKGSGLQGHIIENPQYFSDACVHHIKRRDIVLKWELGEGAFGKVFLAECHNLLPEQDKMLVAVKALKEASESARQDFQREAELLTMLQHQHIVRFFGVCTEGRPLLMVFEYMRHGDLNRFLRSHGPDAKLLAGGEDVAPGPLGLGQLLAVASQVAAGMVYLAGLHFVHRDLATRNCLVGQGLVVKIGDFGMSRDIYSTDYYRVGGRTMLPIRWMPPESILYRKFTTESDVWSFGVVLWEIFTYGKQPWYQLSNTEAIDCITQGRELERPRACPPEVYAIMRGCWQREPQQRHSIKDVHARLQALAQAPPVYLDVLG

Chain of Proto-oncogene tyrosine-protein kinase receptor Ret (Homo sapiens), P07949 [Y791F] (P07949 whole entry Y791F): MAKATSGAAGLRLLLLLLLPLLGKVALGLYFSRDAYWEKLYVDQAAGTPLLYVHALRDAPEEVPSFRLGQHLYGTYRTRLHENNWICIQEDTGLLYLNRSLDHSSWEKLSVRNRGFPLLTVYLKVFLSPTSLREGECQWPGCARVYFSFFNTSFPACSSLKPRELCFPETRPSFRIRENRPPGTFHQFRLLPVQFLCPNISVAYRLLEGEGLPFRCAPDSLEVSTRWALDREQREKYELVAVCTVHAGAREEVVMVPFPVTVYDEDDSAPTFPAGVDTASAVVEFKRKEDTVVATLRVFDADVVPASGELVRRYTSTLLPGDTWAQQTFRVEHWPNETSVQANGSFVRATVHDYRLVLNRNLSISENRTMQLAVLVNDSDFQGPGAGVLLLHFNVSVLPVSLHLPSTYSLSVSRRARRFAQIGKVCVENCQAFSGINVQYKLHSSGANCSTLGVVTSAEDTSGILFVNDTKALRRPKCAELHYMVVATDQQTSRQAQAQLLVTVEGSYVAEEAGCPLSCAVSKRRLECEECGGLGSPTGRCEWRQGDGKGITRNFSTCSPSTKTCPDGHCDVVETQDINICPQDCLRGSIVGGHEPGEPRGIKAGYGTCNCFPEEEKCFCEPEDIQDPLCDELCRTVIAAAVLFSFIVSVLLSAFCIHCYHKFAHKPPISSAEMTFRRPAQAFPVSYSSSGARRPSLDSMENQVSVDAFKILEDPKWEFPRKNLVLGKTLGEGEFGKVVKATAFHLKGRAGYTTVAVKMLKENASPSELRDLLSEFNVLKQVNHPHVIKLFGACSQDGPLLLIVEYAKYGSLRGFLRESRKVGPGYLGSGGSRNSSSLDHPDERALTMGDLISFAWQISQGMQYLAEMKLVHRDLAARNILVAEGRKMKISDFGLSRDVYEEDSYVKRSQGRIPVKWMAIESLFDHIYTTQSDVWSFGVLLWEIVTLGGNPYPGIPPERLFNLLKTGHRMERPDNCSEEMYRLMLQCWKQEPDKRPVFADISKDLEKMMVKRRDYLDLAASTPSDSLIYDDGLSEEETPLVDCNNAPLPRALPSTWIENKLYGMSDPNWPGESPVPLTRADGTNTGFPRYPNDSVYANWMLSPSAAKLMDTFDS
Chain of Macrophage-stimulating protein receptor (Homo sapiens) (Q04912 25-304 limits assumed): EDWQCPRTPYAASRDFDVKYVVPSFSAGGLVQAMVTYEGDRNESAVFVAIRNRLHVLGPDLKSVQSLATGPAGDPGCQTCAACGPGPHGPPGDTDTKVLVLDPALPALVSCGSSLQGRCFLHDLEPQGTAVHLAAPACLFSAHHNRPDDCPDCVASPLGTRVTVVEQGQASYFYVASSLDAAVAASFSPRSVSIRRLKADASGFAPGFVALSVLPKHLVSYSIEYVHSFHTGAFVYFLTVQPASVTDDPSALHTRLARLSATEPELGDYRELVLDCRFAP
Chain of Macrophage-stimulating protein receptor (Homo sapiens) (Q04912 310-1400 limits assumed): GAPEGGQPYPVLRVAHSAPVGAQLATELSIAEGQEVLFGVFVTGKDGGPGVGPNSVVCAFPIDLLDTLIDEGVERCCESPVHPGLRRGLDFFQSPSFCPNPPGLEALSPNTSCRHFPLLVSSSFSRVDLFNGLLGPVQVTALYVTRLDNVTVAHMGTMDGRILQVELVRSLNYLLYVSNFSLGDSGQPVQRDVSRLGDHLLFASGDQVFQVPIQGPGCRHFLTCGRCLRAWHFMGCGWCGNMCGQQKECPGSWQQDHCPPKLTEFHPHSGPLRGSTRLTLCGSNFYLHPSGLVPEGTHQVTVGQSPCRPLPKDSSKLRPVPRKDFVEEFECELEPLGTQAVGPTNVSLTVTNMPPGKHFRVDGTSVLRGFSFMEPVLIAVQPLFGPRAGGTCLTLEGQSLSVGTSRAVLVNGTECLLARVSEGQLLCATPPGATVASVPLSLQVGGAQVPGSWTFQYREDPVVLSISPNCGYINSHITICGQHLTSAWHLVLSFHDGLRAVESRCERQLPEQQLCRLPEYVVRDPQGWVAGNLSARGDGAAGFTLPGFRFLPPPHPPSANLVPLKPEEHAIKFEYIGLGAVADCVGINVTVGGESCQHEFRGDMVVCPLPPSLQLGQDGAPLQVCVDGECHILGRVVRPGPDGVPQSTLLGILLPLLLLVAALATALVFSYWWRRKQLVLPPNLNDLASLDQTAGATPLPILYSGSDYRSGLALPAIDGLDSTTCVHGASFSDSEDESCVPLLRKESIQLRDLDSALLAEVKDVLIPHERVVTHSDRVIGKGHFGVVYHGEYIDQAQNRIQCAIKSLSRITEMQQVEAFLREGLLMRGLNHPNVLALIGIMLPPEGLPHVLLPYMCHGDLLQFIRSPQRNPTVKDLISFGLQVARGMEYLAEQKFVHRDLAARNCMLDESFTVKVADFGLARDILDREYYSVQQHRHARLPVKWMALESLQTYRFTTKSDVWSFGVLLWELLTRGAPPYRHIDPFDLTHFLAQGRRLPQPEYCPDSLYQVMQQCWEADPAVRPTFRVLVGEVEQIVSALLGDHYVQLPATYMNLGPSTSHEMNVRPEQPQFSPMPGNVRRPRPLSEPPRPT
Chain of Proto-oncogene tyrosine-protein kinase Src (Homo sapiens) (P12931 2-536 limits assumed): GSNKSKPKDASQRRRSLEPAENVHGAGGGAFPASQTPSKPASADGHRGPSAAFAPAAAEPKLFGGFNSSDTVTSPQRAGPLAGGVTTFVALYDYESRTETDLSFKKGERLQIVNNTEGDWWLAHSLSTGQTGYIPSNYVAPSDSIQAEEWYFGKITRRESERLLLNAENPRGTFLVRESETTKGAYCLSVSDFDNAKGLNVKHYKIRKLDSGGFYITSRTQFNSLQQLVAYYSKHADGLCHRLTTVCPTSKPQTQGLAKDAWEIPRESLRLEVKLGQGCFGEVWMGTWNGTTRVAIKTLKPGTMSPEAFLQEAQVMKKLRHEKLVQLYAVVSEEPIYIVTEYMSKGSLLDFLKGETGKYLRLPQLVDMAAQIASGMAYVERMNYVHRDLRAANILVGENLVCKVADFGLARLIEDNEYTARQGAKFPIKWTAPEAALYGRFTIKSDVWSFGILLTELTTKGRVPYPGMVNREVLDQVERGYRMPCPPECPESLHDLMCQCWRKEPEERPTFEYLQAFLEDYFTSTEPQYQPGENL

With `COc1ccc(-c2nn3ncccc3c2-c2ccnc(Nc3ccc(F)c(F)c3)n2)cc1`, the inhibition in assay [1] came to 19.1%; in assay [2], 1.18%; in assay [3], 2.96%; in assay [4] it was 6.57%; in assay [5], 9.74%; in assay [6] it was 3.58%. Moreover, the inhibition in assay [7] is 19.4%; in [8], -2.81%; in assay [9], 1.37%; in assay [10] it was -2.45%; in assay [11], -2.02%; in [12] it was 6.05%. Moreover, the inhibition came out at 7.67% in [13]; 3.17% in assay [14]; 7.31% in [15]; 4.48% in assay [16]; 9.68% in assay [17]; 1.57% in [18]. Further, the inhibition came to 4.87% in assay [19] and 1.54% in assay [20].

For the molecule `c1cnn2ncc(-c3ccnc(NCCCN4CCOCC4)n3)c2c1`, the inhibition in assay [1] turned out to be 0.64%; in assay [2], 7.49%; in assay [3], 0.88%; in [4], 5.24%; in [5], 8.64%; in assay [6] it was 2.26%. The inhibition was 5.93% in assay [7]; 0.14% in assay [8]; 1.41% in assay [9]; -6.13% in assay [10]; 0.5% in [11]; 2.64% in assay [12]. Also, the inhibition in [13] was 3.12%; in assay [14] it was 2.79%; in assay [15], 3.09%; in [16], 1.04%; in assay [17], -1.51%; in assay [18] it was 0.23%. For the same molecule, the inhibition in [19] was -0.49%; in [20], 2.69%.

Consider `O=C1Nc2ccccc2/C1=C1\CCc2cc(O)ccc21`, for which the inhibition in assay [1] was 64.6%; in assay [2], 5.94%; in assay [3] it was 2.23%; in assay [4] it was 10.8%; in assay [5], 18.6%; in assay [6] it was -0.52%. In addition, the inhibition in assay [7] is 15.2%; in assay [8], -1.04%; in assay [9] it was -4.06%; in [10], -8.61%; in [11], -3.48%; in [12] it was 5.96%. The inhibition was 10.2% in [13]; 4.53% in [14]; 7.58% in assay [15]; 11.5% in [16]; 45.2% in assay [17]; 0.75% in assay [18]. The inhibition in assay [19] turned out to be 1.9%; in [20], 18.6%.

`COc1cccc(-n2ncc3c(N/N=C/c4ccc(C(=O)NCCN(C)C)cc4)ncnc32)c1`: the inhibition turned out to be 72.4% in [1]; 28.8% in assay [2]; 66.3% in assay [3]; 11.2% in assay [4]; 41.7% in assay [5]; 65% in assay [6]. The inhibition in assay [7] is 89.7%; in [8] it was 2.52%; in assay [9], 19.9%; in assay [10] it was -2.88%; in assay [11], 5.44%; in assay [12] it was 4.74%. Further, the inhibition came out at 19.6% in [13]; 8.62% in [14]; 46.4% in assay [15]; 25.4% in assay [16]; 68.3% in assay [17]; 2.34% in assay [18]. Further, the values for the inhibition in [19] and in [20] were 13.2% and 6.69%, respectively.

In the case of `N#Cc1ccc2c(-c3ccnc(NC4CC4)n3)c(-c3ccc(F)cc3)nn2c1`, the inhibition in assay [1] was found to be 10.8%; in [2], 2.34%; in assay [3] it was 0.41%; in assay [4] it was 1.21%; in [5], 1.91%; in assay [6] it was 2.91%. In addition, the inhibition is 3.58% in assay [7]; 0.49% in assay [8]; -0.99% in [9]; 0.61% in assay [10]; -1.91% in assay [11]; -0.44% in assay [12]. In addition, the inhibition in assay [13] was 3.17%; in [14] it was 1.54%; in assay [15], 3.72%; in [16], -0.18%; in assay [17] it was 1.77%; in assay [18], 0.77%. In addition, the inhibition in assay [19] is 1.6%; in assay [20] it was -1.05%.

Regarding `COc1cc(N2CCN(C(C)C)CC2)ccc1Nc1nc(Nc2cccc(F)c2C(=O)O)c2cc[nH]c2n1`, the inhibition is 11.6% in assay [1]; 0.36% in assay [2]; 2.96% in [3]; 13.8% in assay [4]; 54.7% in assay [5]; -3.89% in [6]. Besides, the inhibition in assay [7] was 8.5%; in assay [8] it was -1.76%; in assay [9], 5.01%; in [10], -4.66%; in assay [11] it was -7.57%; in assay [12], 4.02%. Besides, the inhibition in assay [13] turned out to be 5.87%; in assay [14] it was 2.04%; in [15] it was 5.53%; in assay [16], 8.72%; in [17], 53.4%; in [18], 1.91%. In addition, the inhibition in assay [19] worked out at 5.95%; in assay [20], 4.69%.

A word on the inhibition: it is the drop in the measured response relative to a control, in per cent.
